Active and inactive are the calls of the source. Rule for the calls: active = hit-call score of the fitted dose curve at least 0.9, where 1 is the maximum; inactive = score below 0.9.
Assay: CEETOX_H295R_CORTIC: CeeTox H295R High-throughput Steroidogenesis Assay for Corticosterone (CORTIC) (AID 2283437);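 note: corticosterone secreted into medium quantified by mass spectrometry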
Conditions: actives raise or lower the signal
Procedure: CEETOX_H295R is a cell-based, multiplexed-readout assay that uses H295R, a human adrenal gland cell line, with measurements taken at 48 hours after chemical dosing in a 96-well plate.CEETOX_H295R_CORTIC is one of 23 assay component(s) measured or calculated from the CEETOX_H295R assay. It is designed to make measurements of hormone induction, a form of inducible reporter, as detected with absorbance signals by HPLC-MS-MS technology.Data from the assay component CEETOX_H295R_CORTIC was analyzed into 1 assay endpoint. This assay endpoint, CEETOX_H295R_CORTIC, was analyzed with bidirectional fitting relative to DMSO as the negative control and baseline of activity. Using a type of inducible reporter, gain or loss-of-signal activity using HPLC-MS-MS was used to understand synthesis of Corticosterone in H295R cell line at 48hr of chemical exposure. To generalize the intended target to other relatable targets, this assay endpoint is annotated to the steroid hormone intended target family, where the subfamily is glucocorticoids.
Cell culture and media preparation procedures were conducted in accordance with OECD Test No. 456 guidelines, with minor modifications. H295R cells (ATCC CRL-2128) were expanded for 5 passages and frozen in batches in liquid nitrogen. Prior to the steroidogenesis assay, H295R cells were thawed and passed at least 4 times. The maximum passage was 10. Cells were maintained in a 1:1 mixture of DMEM/F12 supplemented with 5ml/L ITS+ Premix (BD Bioscience) and 12.5 ml/L Nu-Serum (BD Bioscience). After seeding cells into 96-well plates at 50-60% confluency, cells were allowed to adhere overnight. Prior to chemical testing, culture medium was replaced with 175 uL medium containing 10 uM forskolin to stimulate steroidogenesis for 48 hours. Following prestimulation, forskolin medium was replaced with medium containing test chemical solubilized in DMSO (ensuring a final concentration of 0.1% DMSO). Test chemicals were incubated for 48 hours, then the medium was removed and split into 2 vials containing approximately 75uL each, and stored at -80 C prior to hormone analysis. For steroid quantification, media samples were shipped to OpAns, LLC (Durham, NC) on dry ice, and samples were thawed to room temperature prior to liquid-liquid extraction. Steroid hormones were extracted from media samples using methyl tertbutyl ether (MTBE). An extra derivatization with dansyl chloride was included for estrogen (estrone and estradiol) detection only. Steroid hormones were separated by HPLC, eluted using a reverse phase C18 gradient with electrospray positive ionization, followed by quantification by tandem mass spectrometry (MS/MS). Data were acquired on a MassHunter Workstation Acquisition version B03.01 (Agilent Technologies, Inc.) and processed using MassHunter Quantitative Analysis for QQQ. Accuracy was determined for each hormone analyte from 3 standards to determine upper and lower limits of quantification (ULOQ and LLOQ, respectively) using a 7-point standard curve. Precision and accuracy of the extraction and quantification methods were calculated as the percent relative standard deviation (%RSD) of the spiked standards and percent spiked standard recovered, respectively. […] Test medium was removed following chemical exposure, and cell viability was evaluated in the same wells by MTT. MTT procedures were as follows: after removal of test medium, 500 uL of 0.5 mg/ml of 3-[4,5-dimethylthiazol-2-y]2,5-diphenyltetrazoliumbromide solution was added to the cells. Following a 4-hour incubation at 37 C and 5% CO2 to allow formazan-crystal formation, the MTT solution was removed and blue formazan salt crystals were solubilized using 500uL anhydrous isopropanol with shaking for 20 minutes. Absorbance was read at 570 and 650nm using a Packard Fusion microplate reader. Background correction of absorbance units was used to determine percent change relative to controls. […]

Row | SMILES | outcome | AC50
1 | CC(C)(O)c1ccc(CNC(=O)c2cccnc2Oc2ccc(F)cc2)cc1 | inactive | –
2 | O=C1c2c(O)cccc2Cc2cccc(O)c21 | inactive | –
3 | Cc1cc(Cc2ccc(N)c(C)c2)ccc1N | – | 0.458 µM (active)
4 | O=C(O)CN(CC(=O)O)CC(=O)O | inactive | –
5 | CC1=C(C)S(=O)(=O)CCS1(=O)=O | inactive | –
6 | Oc1ccccc1O | inactive | –
7 | O=C(Oc1ccccc1)c1cccc(C(=O)Oc2ccccc2)c1 | – | 72.7 µM (active)
8 | CCCCc1nc2cccnc2n1Cc1ccc(-c2ccccc2-c2nnn[nH]2)cc1 | inactive | –
9 | CC(=O)[C@@]1(O)CC[C@H]2[C@@H]3CCC4=CC(=O)CC[C@]4(C)[C@H]3CC[C@@]21C | inactive | –
10 | CCCCCCCCCC[N+](C)(C)[O-] | inactive | –
11 | CCN(CC)CCOc1ccc(C(=C(Cl)c2ccccc2)c2ccccc2)cc1 | – | 0.039 µM (active)
12 | Oc1ccc(O)cc1 | inactive | –
13 | CN(C)C(=O)NC1(c2ccccc2)CCN(CCC[C@]2(c3ccc(Cl)c(Cl)c3)CCCN(C(=O)c3ccccc3)C2)CC1 | inactive | –
14 | S=c1[nH]c2ccccc2s1 | inactive | –
15 | COc1ccc(C(=O)Nc2nc3ccccc3c(NCc3ccccc3)c2C#N)cc1 | – | 3.33 µM (active)
16 | O=C1NC(=O)C(c2ccccc2)(c2ccccc2)N1 | – | 10.4 µM (active)
17 | Nc1nc(Cl)nc2c1ncn2[C@H]1C[C@H](O)[C@@H](CO)O1 | – | 5.64 µM (active)

— PubChem BioAssay (EPA / NIEHS)
